What all share (assay): DAPPL (digital affinity profiling via proximity ligation, sequencing); 10 mM Tris-HCl pH 7.5, 50 mM NaCl, 1 mM DTT, 4% glycerol, room temperature, 30 min; GST-TFs on glutathione beads, 16-mer random dsDNA library, 0.1% formaldehyde crosslink after washing; high values mean tight binding
Common to all, as to conditions: protein: recombinant; tags: N-terminal GST; dsDNA, one strand shown

Experiment [1] concerns the target T1, FLI1 (Homo sapiens, UniProt Q01543 1-452).
T1 sequence: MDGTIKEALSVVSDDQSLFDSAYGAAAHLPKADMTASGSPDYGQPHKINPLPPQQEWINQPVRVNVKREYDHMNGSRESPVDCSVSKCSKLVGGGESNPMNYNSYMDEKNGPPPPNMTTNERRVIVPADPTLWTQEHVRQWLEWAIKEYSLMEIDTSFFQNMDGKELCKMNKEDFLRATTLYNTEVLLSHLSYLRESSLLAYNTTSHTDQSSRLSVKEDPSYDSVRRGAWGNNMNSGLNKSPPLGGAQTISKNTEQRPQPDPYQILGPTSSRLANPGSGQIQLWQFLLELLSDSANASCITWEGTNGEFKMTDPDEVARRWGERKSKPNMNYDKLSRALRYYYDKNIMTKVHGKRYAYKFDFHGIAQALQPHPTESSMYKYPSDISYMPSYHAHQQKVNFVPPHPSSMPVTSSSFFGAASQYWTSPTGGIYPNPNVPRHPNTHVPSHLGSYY
An outline of the steps:
(§1)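 After expression in yeast as GST fusions, human transcription factors were bound to glutathione beads, DNA-barcoded and mixed with a tag-only sample. The pools were incubated with 200 nmole of a 16-mer random double-stranded DNA library in Tris/NaCl/DTT/glycerol buffer (30 min, room temperature), washed and crosslinked with 0.1% formaldehyde. Proximity ligation with BsaI/T4 ligase ran for 1 h at 37 °C, before PCR amplification and sequencing on an Illumina NextSeq500. Binding signal is a hexamer's read frequency for a factor divided by its frequency for the tag-only sample.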

Experiment [2] deals with T2, ELK1 (Homo sapiens, UniProt P19419 1-428).
T2 sequence: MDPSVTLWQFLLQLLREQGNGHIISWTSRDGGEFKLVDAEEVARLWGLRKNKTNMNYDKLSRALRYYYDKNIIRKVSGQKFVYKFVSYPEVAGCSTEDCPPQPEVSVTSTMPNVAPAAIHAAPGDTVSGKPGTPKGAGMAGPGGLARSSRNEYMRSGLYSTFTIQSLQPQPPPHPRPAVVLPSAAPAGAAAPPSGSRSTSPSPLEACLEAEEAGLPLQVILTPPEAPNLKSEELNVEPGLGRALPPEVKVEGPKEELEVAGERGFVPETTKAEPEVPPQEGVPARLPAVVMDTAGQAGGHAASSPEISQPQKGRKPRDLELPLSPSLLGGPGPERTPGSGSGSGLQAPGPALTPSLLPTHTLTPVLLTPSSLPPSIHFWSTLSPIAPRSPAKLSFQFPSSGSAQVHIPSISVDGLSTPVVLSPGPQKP
An outline of the steps: as §1

In experiment [3] the target is T3, GABPA (Homo sapiens, UniProt Q06546 1-454).
T3 sequence: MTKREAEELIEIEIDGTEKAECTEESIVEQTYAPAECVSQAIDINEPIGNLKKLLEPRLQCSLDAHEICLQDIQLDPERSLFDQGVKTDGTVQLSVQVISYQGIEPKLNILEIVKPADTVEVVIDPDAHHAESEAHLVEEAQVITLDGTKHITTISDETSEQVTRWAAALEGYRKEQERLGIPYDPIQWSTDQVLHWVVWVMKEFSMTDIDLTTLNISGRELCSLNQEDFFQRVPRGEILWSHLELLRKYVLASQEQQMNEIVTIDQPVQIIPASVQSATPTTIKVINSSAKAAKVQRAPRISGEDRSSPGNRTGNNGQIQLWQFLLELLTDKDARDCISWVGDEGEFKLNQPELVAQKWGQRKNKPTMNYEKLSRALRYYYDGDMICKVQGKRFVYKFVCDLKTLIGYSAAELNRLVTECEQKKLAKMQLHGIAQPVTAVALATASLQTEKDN
A digest of the protocol:
as §1

For experiment [4], the target named is T4, ERG (Homo sapiens, UniProt P11308 1-479).
T4 sequence: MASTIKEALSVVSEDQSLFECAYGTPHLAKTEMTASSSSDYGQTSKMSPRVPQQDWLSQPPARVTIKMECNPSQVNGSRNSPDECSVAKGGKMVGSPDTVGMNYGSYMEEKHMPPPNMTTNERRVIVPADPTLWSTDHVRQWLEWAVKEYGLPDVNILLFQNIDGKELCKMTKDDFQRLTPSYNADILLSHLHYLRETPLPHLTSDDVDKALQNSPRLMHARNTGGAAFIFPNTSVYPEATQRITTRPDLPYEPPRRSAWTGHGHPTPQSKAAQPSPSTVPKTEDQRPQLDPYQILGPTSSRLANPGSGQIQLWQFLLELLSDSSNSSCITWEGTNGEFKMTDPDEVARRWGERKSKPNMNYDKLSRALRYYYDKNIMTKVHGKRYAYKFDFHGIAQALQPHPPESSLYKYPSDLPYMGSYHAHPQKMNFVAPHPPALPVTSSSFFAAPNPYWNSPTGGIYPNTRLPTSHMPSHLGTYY
An outline of the steps: as §1

Experiment [5] has as its target ELF1 (Homo sapiens, UniProt P32519 1-619). A digest of the protocol: as §1
In experiment [6] the target is T5, EHF (Homo sapiens, UniProt Q9NZC4 1-300).
T5 sequence: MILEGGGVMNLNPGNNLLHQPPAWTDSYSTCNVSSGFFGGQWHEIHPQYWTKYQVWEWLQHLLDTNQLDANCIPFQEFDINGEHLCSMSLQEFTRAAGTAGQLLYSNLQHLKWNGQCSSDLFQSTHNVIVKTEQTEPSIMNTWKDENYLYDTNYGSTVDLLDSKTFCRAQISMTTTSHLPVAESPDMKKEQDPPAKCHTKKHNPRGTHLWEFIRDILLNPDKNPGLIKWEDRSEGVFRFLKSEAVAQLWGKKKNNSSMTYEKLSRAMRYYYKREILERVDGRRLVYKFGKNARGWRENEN
A digest of the protocol:
as §1

The target in experiment [7] is SPI1 (Homo sapiens, UniProt P17947 1-270). A digest of the protocol: as §1
For experiment [8], the target named is T6, ELK3 (Homo sapiens, UniProt P41970 1-407).
T6 sequence: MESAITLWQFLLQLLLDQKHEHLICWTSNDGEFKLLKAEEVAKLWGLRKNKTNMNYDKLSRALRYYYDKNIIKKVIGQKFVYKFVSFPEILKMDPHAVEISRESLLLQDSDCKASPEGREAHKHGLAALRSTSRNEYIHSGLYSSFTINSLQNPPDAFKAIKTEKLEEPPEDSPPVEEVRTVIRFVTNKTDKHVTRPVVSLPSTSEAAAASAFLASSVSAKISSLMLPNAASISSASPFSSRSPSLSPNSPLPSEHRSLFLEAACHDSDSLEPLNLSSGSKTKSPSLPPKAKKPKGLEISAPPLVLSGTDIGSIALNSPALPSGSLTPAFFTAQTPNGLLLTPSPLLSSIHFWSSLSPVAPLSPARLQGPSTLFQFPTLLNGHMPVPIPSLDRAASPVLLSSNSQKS
A digest of the protocol:
as §1

In experiment [9] the target is T7, FEV (Homo sapiens, UniProt Q99581 1-238).
T7 sequence: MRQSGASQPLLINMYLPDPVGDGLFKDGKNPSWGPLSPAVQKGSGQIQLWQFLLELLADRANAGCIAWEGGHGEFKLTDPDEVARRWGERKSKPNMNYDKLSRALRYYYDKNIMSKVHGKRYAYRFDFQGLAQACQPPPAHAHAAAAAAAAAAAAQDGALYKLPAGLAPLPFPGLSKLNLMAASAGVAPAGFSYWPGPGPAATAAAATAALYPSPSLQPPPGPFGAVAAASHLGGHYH
An outline of the steps: as §1

Experiment [10] addresses ETV5 (Homo sapiens, UniProt P41161 1-510). An outline of the steps: as §1
For experiment [11], the target named is T8, SPIC (Homo sapiens, UniProt Q8N5J4 1-248).
T8 sequence: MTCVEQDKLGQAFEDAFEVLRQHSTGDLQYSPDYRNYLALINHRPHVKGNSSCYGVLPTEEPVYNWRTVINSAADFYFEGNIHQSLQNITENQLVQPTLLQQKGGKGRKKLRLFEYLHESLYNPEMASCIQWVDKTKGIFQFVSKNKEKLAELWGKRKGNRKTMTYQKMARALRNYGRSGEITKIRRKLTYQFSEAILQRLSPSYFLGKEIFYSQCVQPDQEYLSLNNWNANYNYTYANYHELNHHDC
An outline of the steps:
as §1

In experiment [12] the target is ELF4 (Homo sapiens, UniProt Q99607 1-663). A digest of the protocol:
as §1

Experiment [13] has as its target ETV1 (Homo sapiens, UniProt P50549 1-477). An outline of the steps: as §1
The target of experiment [14] is T9, ERF (Homo sapiens, UniProt P50548 1-548).
T9 sequence: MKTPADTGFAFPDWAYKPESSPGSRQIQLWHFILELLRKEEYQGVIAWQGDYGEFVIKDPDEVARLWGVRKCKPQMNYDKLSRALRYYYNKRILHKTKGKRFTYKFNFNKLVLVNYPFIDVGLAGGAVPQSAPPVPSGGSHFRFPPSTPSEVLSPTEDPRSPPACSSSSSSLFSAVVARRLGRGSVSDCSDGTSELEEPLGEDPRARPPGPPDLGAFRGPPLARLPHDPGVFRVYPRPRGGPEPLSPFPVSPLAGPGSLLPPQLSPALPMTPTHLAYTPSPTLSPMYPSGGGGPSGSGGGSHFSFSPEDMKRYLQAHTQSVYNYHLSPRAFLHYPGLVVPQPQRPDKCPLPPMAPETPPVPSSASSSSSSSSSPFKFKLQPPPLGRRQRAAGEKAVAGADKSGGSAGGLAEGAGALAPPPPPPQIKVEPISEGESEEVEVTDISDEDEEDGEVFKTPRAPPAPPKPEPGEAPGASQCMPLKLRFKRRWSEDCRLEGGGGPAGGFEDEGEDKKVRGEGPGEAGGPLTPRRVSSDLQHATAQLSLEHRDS
A digest of the protocol: as §1

The target of experiment [15] is T10, ELF5 (Homo sapiens, UniProt Q9UKW6-2 1-255).
T10 sequence: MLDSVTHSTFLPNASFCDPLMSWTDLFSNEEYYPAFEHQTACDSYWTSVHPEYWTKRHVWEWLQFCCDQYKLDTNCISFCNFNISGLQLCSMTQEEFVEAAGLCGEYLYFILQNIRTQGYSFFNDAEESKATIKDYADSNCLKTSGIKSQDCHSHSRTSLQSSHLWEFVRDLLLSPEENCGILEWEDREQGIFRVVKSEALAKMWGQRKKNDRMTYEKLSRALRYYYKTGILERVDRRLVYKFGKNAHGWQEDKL
A digest of the protocol: as §1

Experiment [16] concerns the target T11, ETV3 (Homo sapiens, UniProt P41162-2 1-143).
T11 sequence: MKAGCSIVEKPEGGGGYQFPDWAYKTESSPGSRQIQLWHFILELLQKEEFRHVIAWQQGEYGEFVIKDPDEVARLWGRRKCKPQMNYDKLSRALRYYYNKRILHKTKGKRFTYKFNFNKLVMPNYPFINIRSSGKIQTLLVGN
A digest of the protocol: as §1

The target in experiment [17] is ETV6 (Homo sapiens, UniProt P41212 1-452). A digest of the protocol:
as §1

Sequence of ETV5 (P41161 whole entry): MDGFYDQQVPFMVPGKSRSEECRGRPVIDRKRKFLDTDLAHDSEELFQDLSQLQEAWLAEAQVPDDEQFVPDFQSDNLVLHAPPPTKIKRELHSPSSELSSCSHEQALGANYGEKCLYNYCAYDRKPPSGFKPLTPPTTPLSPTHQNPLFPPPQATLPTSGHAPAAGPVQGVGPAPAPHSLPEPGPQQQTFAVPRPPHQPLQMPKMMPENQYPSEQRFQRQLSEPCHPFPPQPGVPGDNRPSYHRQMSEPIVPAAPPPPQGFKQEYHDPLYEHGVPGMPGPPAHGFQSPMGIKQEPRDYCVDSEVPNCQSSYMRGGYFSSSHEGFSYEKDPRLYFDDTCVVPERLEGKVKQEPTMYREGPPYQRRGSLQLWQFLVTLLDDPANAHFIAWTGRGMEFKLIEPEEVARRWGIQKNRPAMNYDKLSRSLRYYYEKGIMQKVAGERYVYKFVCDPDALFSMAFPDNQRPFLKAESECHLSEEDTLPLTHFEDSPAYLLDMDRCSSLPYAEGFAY
Sequence of ELF4 (Q99607 whole entry): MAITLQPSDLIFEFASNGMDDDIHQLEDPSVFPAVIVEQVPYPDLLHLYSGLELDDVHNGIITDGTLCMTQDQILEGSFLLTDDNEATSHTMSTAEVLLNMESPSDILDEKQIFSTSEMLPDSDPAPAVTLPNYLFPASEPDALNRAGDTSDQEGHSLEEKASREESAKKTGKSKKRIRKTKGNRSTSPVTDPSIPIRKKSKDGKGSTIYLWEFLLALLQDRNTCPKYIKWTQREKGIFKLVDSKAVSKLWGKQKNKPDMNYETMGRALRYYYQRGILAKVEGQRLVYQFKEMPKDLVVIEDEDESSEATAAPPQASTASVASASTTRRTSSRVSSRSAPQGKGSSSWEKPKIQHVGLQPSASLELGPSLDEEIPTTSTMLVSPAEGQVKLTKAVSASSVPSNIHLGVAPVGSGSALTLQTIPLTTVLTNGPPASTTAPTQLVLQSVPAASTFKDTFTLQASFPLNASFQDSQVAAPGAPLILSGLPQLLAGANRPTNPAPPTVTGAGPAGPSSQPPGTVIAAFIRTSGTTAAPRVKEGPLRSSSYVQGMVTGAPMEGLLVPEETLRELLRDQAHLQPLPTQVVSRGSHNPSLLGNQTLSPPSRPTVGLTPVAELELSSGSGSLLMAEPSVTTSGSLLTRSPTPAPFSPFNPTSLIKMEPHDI
Sequence of ETV1 (P50549 whole entry): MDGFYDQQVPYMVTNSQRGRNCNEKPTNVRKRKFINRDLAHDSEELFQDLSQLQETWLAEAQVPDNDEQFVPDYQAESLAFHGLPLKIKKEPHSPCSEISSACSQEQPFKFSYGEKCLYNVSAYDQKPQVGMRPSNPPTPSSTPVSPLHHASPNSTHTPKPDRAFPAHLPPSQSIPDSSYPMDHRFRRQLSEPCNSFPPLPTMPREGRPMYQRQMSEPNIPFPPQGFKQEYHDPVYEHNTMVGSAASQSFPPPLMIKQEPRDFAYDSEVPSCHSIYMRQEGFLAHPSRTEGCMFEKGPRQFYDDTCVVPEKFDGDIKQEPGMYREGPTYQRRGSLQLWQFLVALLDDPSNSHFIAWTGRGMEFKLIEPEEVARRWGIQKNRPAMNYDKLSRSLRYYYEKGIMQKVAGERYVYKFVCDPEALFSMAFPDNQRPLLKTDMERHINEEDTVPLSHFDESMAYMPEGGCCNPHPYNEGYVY
Sequence of ELF1 (P32519 whole entry): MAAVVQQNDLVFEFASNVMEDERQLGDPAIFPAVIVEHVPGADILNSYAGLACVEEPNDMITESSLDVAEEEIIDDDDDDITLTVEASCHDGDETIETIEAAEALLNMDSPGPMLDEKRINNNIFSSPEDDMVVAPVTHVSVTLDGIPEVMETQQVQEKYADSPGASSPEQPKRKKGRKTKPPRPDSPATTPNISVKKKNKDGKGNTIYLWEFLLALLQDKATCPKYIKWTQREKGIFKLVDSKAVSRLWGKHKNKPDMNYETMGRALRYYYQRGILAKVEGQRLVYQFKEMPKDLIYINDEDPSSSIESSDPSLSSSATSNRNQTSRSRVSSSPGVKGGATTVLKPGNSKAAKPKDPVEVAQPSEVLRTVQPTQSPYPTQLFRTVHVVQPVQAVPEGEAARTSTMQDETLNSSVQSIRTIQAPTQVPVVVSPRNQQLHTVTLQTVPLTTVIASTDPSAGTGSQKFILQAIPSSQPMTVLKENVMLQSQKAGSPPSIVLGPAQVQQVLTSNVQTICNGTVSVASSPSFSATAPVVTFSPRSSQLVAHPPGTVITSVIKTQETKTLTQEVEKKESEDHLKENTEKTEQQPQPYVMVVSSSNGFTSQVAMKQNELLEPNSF
Sequence of ETV6 (P41212 whole entry): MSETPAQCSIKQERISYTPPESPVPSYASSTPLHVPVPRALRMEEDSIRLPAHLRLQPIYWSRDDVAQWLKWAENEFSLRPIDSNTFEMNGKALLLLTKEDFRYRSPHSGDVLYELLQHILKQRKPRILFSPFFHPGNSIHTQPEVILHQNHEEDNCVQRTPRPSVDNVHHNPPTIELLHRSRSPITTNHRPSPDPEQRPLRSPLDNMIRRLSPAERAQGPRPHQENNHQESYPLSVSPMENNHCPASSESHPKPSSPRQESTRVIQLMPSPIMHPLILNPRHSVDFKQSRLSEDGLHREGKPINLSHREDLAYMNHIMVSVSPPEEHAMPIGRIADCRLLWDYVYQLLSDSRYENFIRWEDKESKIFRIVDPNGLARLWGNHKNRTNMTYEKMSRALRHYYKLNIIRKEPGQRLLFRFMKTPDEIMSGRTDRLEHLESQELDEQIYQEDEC

Regarding CCCCGT, the binding signal was 1.05 fold enrichment (6-mer frequency, TF over GST control) in [1]; 1.08 fold enrichment (6-mer frequency, TF over GST control) in experiment [2]; 1.02 fold enrichment (6-mer frequency, TF over GST control) in experiment [3]; 1.1 fold enrichment (6-mer frequency, TF over GST control) in experiment [4]; 1.06 fold enrichment (6-mer frequency, TF over GST control) in [5]; 1.13 fold enrichment (6-mer frequency, TF over GST control) in [6]. For the same sequence, the binding signal in experiment [7] is 1.1 fold enrichment (6-mer frequency, TF over GST control); in experiment [8] it was 1.09 fold enrichment (6-mer frequency, TF over GST control); in [9], 1.01 fold enrichment (6-mer frequency, TF over GST control); in experiment [10], 1.03 fold enrichment (6-mer frequency, TF over GST control); in experiment [11], 1.05 fold enrichment (6-mer frequency, TF over GST control); in experiment [12], 1.07 fold enrichment (6-mer frequency, TF over GST control). Also, the binding signal in experiment [13] was 1 fold enrichment (6-mer frequency, TF over GST control); in [14], 1.13 fold enrichment (6-mer frequency, TF over GST control); in [15] it was 1.06 fold enrichment (6-mer frequency, TF over GST control); in experiment [16] it was 1.06 fold enrichment (6-mer frequency, TF over GST control); in [17], 1.08 fold enrichment (6-mer frequency, TF over GST control).
